In PubChem BioAssay (NCI) one finds growth inhibition data, which are given here for 9 compounds.

Structures are written as SMILES. About 79,000 compounds went through this panel and 15% of them were active in at least one assay; those are over-represented in the sample as a whole. Unmarked numbers belong to inactive results. Calls of active or inactive are those of the source. No stated cut-off is given here; in the data, active means growth inhibition above about 70%; inactive means the rest.

Experiment [1] is described as follows: NCI Yeast Anticancer Drug Screen. Data for the rad50 strain (AID 155).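 Further: 0% = growth of vehicle-only cultures of the same strain.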 Conditions: S. cerevisiae rad50 strain growth inhibition, active compounds read high. In short, it runs like this: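 Cells are treated with compound, grown, and their growth is then scored against vehicle-only cultures of the same repair-deficient yeast strain.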
The nature of experiment [2]: NCI Yeast Anticancer Drug Screen. Data for the mec2-1 strain (AID 157). Conditions: S. cerevisiae mec2-1 strain, active compounds read high. The procedure, abridged:
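mec2-1 yeast strain, carrying an alteration in DNA damage repair or cell cycle control, was exposed to compounds; growth inhibition was measured relative to vehicle-treated controls.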

Experiment [3] is described as follows: NCI Yeast Anticancer Drug Screen. Data for the sgs1 mgt1 strain (AID 161).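 Further: 0% = growth of cultures given vehicle only.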 Conditions: S. cerevisiae sgs1 mgt1 strain, active compounds read high. In short, it runs like this:
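Growth of a repair-deficient yeast mutant was monitored after compound treatment and expressed as inhibition relative to vehicle-treated cultures.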

A short description of experiment [4]: NCI Yeast Anticancer Drug Screen. Data for the cln2 rad14 strain (AID 165).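 Further: 0% = growth equal to vehicle treated cultures.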 Conditions: S. cerevisiae cln2 rad14 strain, active compounds read high. In short, it runs like this:
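Yeast carrying cln2 and rad14 alterations (cell cycle control and DNA damage repair) were exposed to compounds. Growth inhibition was measured against vehicle-treated controls.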

The nature of experiment [5]: NCI Yeast Anticancer Drug Screen. Data for the bub3 strain (AID 167). Conditions: S. cerevisiae bub3 mutant strain, active compounds read high. The procedure, abridged: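 Part of a panel of yeast mutants defective in DNA damage repair or cell cycle regulation. Each strain is grown with compound, and inhibition is calculated relative to solvent-treated cultures.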
Experiment [6] is described as follows: NCI Yeast Anticancer Drug Screen. Data for the mlh1 rad18 strain (AID 175). Conditions: S. cerevisiae mlh1 rad18 strain growth inhibition, active compounds read high. The procedure, abridged:
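Growth inhibition of the yeast strain was measured after compound exposure and expressed relative to vehicle-treated controls. The strain carries defined defects in DNA damage repair.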

Setting [7] is: at 5.0 µM (retest, dose inferred, filed as 0.5).
[8] abbreviates: at 50.0 µM (retest, dose inferred, filed as 5.0).

Regarding `CCCCCCCCCCC(=O)CC(=O)c1c(O)cccc1O`, the growth inhibition was -14% in experiment [1] (setting [7]); -1% in experiment [1] (setting [8]); 1.9% in experiment [1] (at 50.0 µM); -11% in experiment [2] (setting [7]); 5% in experiment [2] (setting [8]); -0.35% in experiment [2] (at 50.0 µM). The growth inhibition was 10% in experiment [3] (setting [7]); 5% in experiment [3] (setting [8]); 2.4% in experiment [3] (at 50.0 µM); 0% in experiment [4] (setting [7]); 12% in experiment [4] (setting [8]); -37.5% in experiment [4] (at 50.0 µM). Moreover, the growth inhibition in experiment [5] (setting [7]) is 12%; in experiment [5] (setting [8]), 17%; in experiment [5] (at 50.0 µM), -1.95%; in experiment [6] (setting [7]), -16%; in experiment [6] (setting [8]), 16%; in experiment [6] (at 50.0 µM) it was 1.5%.
With `CC1(C)S[C@@H]2[C@H](N3C(=O)c4ccccc4C3=O)CN2[C@H]1NC(=O)N[C@@H]1N2C[C@@H](N3C(=O)c4ccccc4C3=O)[C@H]2SC1(C)C`, the growth inhibition in experiment [1] (setting [7]) is 0%; in experiment [1] (setting [8]), 18%; in experiment [1] (at 50.0 µM), 39.6%; in experiment [2] (setting [7]) it was -4%; in experiment [2] (setting [8]), 43%; in experiment [2] (at 50.0 µM) it was 63.8%. Also, the growth inhibition in experiment [3] (setting [7]) was -2%; in experiment [3] (setting [8]) it was 20%; in experiment [3] (at 50.0 µM) it was 43%; in experiment [4] (setting [7]), -6%; in experiment [4] (setting [8]) it was 44%; in experiment [4] (at 50.0 µM) it was 23.2%. Besides, the growth inhibition was 4% in experiment [5] (setting [7]); 93% (active) in experiment [5] (setting [8]); 92.8% (active) in experiment [5] (at 50.0 µM); -2% in experiment [6] (setting [7]); 36% in experiment [6] (setting [8]); 70.8% (active) in experiment [6] (at 50.0 µM).
For `N#CSc1ccc2nc(NCO)sc2c1`, the growth inhibition in experiment [1] (setting [7]) is 22%; in experiment [1] (setting [8]) it was 97% (active); in experiment [1] (at 50.0 µM), 98.9% (active); in experiment [2] (setting [7]) it was 7%; in experiment [2] (setting [8]), 97% (active); in experiment [2] (at 50.0 µM), 99.3% (active). The growth inhibition is 18% in experiment [3] (setting [7]); 98% (active) in experiment [3] (setting [8]); 99.3% (active) in experiment [3] (at 50.0 µM); -9% in experiment [4] (setting [7]); 89% (active) in experiment [4] (setting [8]); 96% (active) in experiment [4] (at 50.0 µM). Besides, the growth inhibition in experiment [5] (setting [7]) was 12%; in experiment [5] (setting [8]), 97% (active); in experiment [5] (at 50.0 µM), 95.4% (active); in experiment [6] (setting [7]), 45%; in experiment [6] (setting [8]), 97% (active); in experiment [6] (at 50.0 µM), 99.1% (active).
As to `CC1CC(c2ccccc2)(c2ccccc2)C(=O)C(C)N1C` (configuration not stated), the growth inhibition in experiment [1] (setting [7]) is -1%; in experiment [1] (setting [8]) it was 22%; in experiment [1] (at 50.0 µM), 13.6%; in experiment [2] (setting [7]), -2%; in experiment [2] (setting [8]), -5%; in experiment [2] (at 50.0 µM) it was 29.9%. For the same compound, the growth inhibition in experiment [3] (setting [7]) is 0%; in experiment [3] (setting [8]), -19%; in experiment [3] (at 50.0 µM), 14.2%; in experiment [4] (setting [7]) it was -1%; in experiment [4] (setting [8]) it was -2%; in experiment [4] (at 50.0 µM), 28%. Besides, the growth inhibition in experiment [5] (setting [7]) is -4%; in experiment [5] (setting [8]), 10%; in experiment [5] (at 50.0 µM) it was 72% (active); in experiment [6] (setting [7]) it was -3%; in experiment [6] (setting [8]) it was 7%; in experiment [6] (at 50.0 µM), 25.9%.
`CCCCN(CCCC)CC(O)c1cccc2c(Cl)cccc12` (configuration not stated): the growth inhibition was 15% in experiment [1] (setting [7]); 54% in experiment [1] (setting [8]); 86.5% (active) in experiment [1] (at 50.0 µM); 8% in experiment [2] (setting [7]); 75% (active) in experiment [2] (setting [8]); 71.7% (active) in experiment [2] (at 50.0 µM). Further, the growth inhibition in experiment [3] (setting [7]) is 13%; in experiment [3] (setting [8]), 93% (active); in experiment [3] (at 50.0 µM) it was 88.5% (active); in experiment [4] (setting [7]), 8%; in experiment [4] (setting [8]) it was 57%; in experiment [4] (at 50.0 µM), 89.7% (active). The growth inhibition was 13% in experiment [5] (setting [7]); 82% (active) in experiment [5] (setting [8]); 94.8% (active) in experiment [5] (at 50.0 µM); 24% in experiment [6] (setting [7]); 88% (active) in experiment [6] (setting [8]); 70.5% (active) in experiment [6] (at 50.0 µM).
For `NC(=O)c1ccccc1OC(=O)NCCO`, the growth inhibition in experiment [1] (setting [7]) was 6%; in experiment [1] (setting [8]), -3%; in experiment [1] (at 50.0 µM), 3.2%; in experiment [2] (setting [7]) it was -2%; in experiment [2] (setting [8]), -5%; in experiment [2] (at 50.0 µM), -1.7%. Further, the growth inhibition was 3% in experiment [3] (setting [7]); 2% in experiment [3] (setting [8]); -1.2% in experiment [3] (at 50.0 µM); -1% in experiment [4] (setting [7]); -7% in experiment [4] (setting [8]); 35.8% in experiment [4] (at 50.0 µM). Also, the growth inhibition in experiment [5] (setting [7]) is -4%; in experiment [5] (setting [8]) it was 3%; in experiment [5] (at 50.0 µM), 1.7%; in experiment [6] (setting [7]), 0%; in experiment [6] (setting [8]), 7%; in experiment [6] (at 50.0 µM) it was 7.35%.
In the case of `CC(CN1CCOCC1)(CN1CCOCC1)[N+](=O)[O-]`, the growth inhibition in experiment [1] (setting [7]) is 10%; in experiment [1] (setting [8]), 99% (active); in experiment [1] (at 50.0 µM), 99.6% (active); in experiment [2] (setting [7]), 8%; in experiment [2] (setting [8]) it was 100% (active); in experiment [2] (at 50.0 µM) it was 99.8% (active). Moreover, the growth inhibition in experiment [3] (setting [7]) is 4%; in experiment [3] (setting [8]) it was 100% (active); in experiment [3] (at 50.0 µM), 99.7% (active); in experiment [4] (setting [7]), 3%; in experiment [4] (setting [8]) it was 99% (active); in experiment [4] (at 50.0 µM), 99.3% (active). For the same compound, the growth inhibition in experiment [5] (setting [7]) is 14%; in experiment [5] (setting [8]), 99% (active); in experiment [5] (at 50.0 µM), 99.8% (active); in experiment [6] (setting [7]) it was 13%; in experiment [6] (setting [8]), 99% (active); in experiment [6] (at 50.0 µM), 99.5% (active).
In the case of `CC(=O)OCc1cc2c(s1)C(=O)c1sccc1C2=O`, the growth inhibition in experiment [1] (setting [7]) was 21%; in experiment [1] (setting [8]), 83% (active); in experiment [1] (at 50.0 µM), 49.6%; in experiment [2] (setting [7]), 8%; in experiment [2] (setting [8]), 67%; in experiment [2] (at 50.0 µM), 81% (active). The growth inhibition was 12% in experiment [3] (setting [7]); 15% in experiment [3] (setting [8]); 88.8% (active) in experiment [3] (at 50.0 µM); 11% in experiment [4] (setting [7]); 21% in experiment [4] (setting [8]); 86.2% (active) in experiment [4] (at 50.0 µM). The growth inhibition is 41% in experiment [5] (setting [7]); 60% in experiment [5] (setting [8]); 88.7% (active) in experiment [5] (at 50.0 µM); 24% in experiment [6] (setting [7]); 89% (active) in experiment [6] (setting [8]); 89% (active) in experiment [6] (at 50.0 µM).
With `Clc1ccc(CSCCc2ccncc2)cc1Cl`, the growth inhibition in experiment [1] (setting [7]) was -5%; in experiment [1] (setting [8]), 98% (active); in experiment [1] (at 50.0 µM) it was 98.7% (active); in experiment [2] (setting [7]) it was 0%; in experiment [2] (setting [8]), 96% (active); in experiment [2] (at 50.0 µM) it was 99% (active). The growth inhibition is 5% in experiment [3] (setting [7]); 97% (active) in experiment [3] (setting [8]); 97.5% (active) in experiment [3] (at 50.0 µM); -19% in experiment [4] (setting [7]); 95% (active) in experiment [4] (setting [8]); 97.6% (active) in experiment [4] (at 50.0 µM). For the same compound, the growth inhibition is 5% in experiment [5] (setting [7]); 98% (active) in experiment [5] (setting [8]); 98.2% (active) in experiment [5] (at 50.0 µM); 4% in experiment [6] (setting [7]); 97% (active) in experiment [6] (setting [8]); 98.8% (active) in experiment [6] (at 50.0 µM).
